# Shown is part of a subset that was picked to be rich in hits.
# Lassa entry inh – blocks Lassa virus binding to or entry into cells; Lassa virus pseudotype entry inhibition, cell reporter; Potency, µM (top dose mostly 37.9 µM), for inactives: at the top dose activity change, negative = inhibition, hits mostly inhibitors; actives 1.2% (n = 300,000); AID 540256; calls by dose curve; tested in HEK293 cells; also: potency is read from the fitted curve at half-maximal effect; % is scaled to controls: 0 for no effect and ±100 for the full control effect; nearly all actives have a fitted effect of over 50% in size
# Shiga inhibitor – Shiga toxin inhibition; Vero cells, Shiga toxin protein synthesis inhibition reporter; inhibition, % at 38.7 µM; actives 9.2% (n = 290,000); AID 2315; in the data active = inhibition mostly above about 28%, no sharp cut-off; inactive = mostly below about 43%; also: 0% is about no effect
# Marburg entry inh – blocks Marburg virus binding to or entry into cells; Marburg virus pseudotyped entry inhibition, cell reporter; Potency, µM (series often up to 37.8 µM), for inactives: at the highest dose activity change, negative = inhibition, usual class: inhibitors; actives 1.8% (n = 300,000); AID 540276; calls by dose curve; tested in HEK293 cells; also: potency is read from the fitted curve at half-maximal effect; % is scaled to controls: 0 for no effect and ±100 for the full control effect
# Vaccinia Venus – vaccinia inhibition (Venus reporter) | AID 720580 | actives 0.46% (n = 330,000) | Potency, µM (highest dose often 36.5 µM), for inactives: top-dose activity change, negative = inhibition, hits mostly inhibitors | Vaccinia virus Venus reporter expression, fluorescence; calls by dose curve; tested in A549 cells; also: potency is read from the fitted curve at half-maximal effect; % is scaled to controls: 0 for no effect and ±100 for the full control effect; nearly all actives have a fitted effect of over 30% in size
# CHX counter – affects cycloheximide protein synthesis inhibition readout, counter-screen | AID 2314 | max response, % | actives 12% (n = 300,000) | cell reporter, cycloheximide protein synthesis inhibition counterscreen; in the data active = max response mostly above about 13%, no sharp cut-off; inactive = mostly below about 14%; also: read at 38.3 µM for the half of the compounds with a filed dose; 0% is about no effect
# Vaccinia mCherry – inhibitors of vaccinia virus infection (mCherry reporter signal) | Vaccinia virus mCherry reporter infection, fluorescence | Potency, µM (series often up to 36.5 µM), for the others: at the highest dose activity change, negative = inhibition, usual class: inhibitors | actives 0.63% (n = 310,000); calls by dose curve; tested in A549 cells; also: potency is read from the fitted curve at half-maximal effect; % is scaled to controls: 0 for no effect and ±100 for the full control effect; nearly all actives have a fitted effect of over 35% in size
# Active calls of the source: *; i = inactive; u = inconclusive; x = no result shown; [ ] = remark or other dose.
SMILES,Lassa entry inh,Shiga inhibitor,Marburg entry inh,Vaccinia Venus,CHX counter,Vaccinia mCherry
CCCN(CCC)Cc1c(C(=O)N/N=C/C(C)=C\c2ccco2)nnn1-c1nonc1N,u,-6,4.5µM*,u,-2,10µM*
Cc1ccc(-n2c(C)cc(/C=N/NC(=O)CC3(C)OCCO3)c2C)cc1,-20%,34,-22%,-18%,16,-22%
Cc1ccc(-c2nc3cc(NC(=O)c4cc(Br)ccc4Cl)ccc3o2)cc1,-12%[46.1 µM],x,x,4%,x,4%
Cc1ccc(-n2ncc(C(=O)NCc3ccc4c(c3)OCO4)c2C2CCN(C(=O)OC(C)(C)C)CC2)c(C)c1,u,x,x,-23%,x,-25%
CCc1c(C(=O)Nc2ncn(Cc3cccc(C)c3)n2)csc1C,6%,6,17%,x,9,x
CSc1nsc(SCC(=O)Nc2ccc(F)cc2F)n1,20%,52*,u,-14%,32*,-9%
Nc1ccc2nc(-c3ccccc3)[nH]c2c1,-13%,126*,-17%,-13%,36*,-14%
COc1cc(/C=C2/CCCC(C(=O)C(F)(F)F)=C2O)ccc1O,7%,17,5%[46.1 µM],-8%,1,-18%
CS(=O)(=O)N1CCN(c2ccc(NC(=O)c3cccnc3Cl)cc2)CC1,0%,14,-1%,4%,9,-15%
S=C1NCN(C2CCCCC2)CN1CCc1ccccc1,u,-5,-29%[46.1 µM],-13%,-1,-25%
CC(=O)c1ccc(NC(=O)CSc2nc(N)c3cc4c(nc3n2)CCCC4)cc1,-1%,66*,-21%,-20%,37*,i
Cc1ccc(NC(=O)C2CCN(C(=O)NCc3ccccc3)CC2)cc1C,-3%[46.1 µM],-4,15%[46.1 µM],-3%,-2,-9%
Nc1nc(-c2ccccc2)cn1/N=C/c1ccccc1,-6%[46.1 µM],34,u,13%,38*,-15%
CCN(CC)CCCNC(=O)c1cc(-c2ccccc2)c(N2CCCCC2)s1,16µM*,-6,u,-17%,-2,-19%
COc1ccc(NC(=O)Nc2cccs2)cc1OC,8%,37,19%,-9%,13,i
CC(Cc1ccccc1)NC(=O)CC(c1ccccc1)c1ccccc1O (stereo not drawn),5.6µM*,-1,u,-17%,-3,-24%
CNC(=O)c1ccccc1NC(=O)c1cccc(S(=O)(=O)N2CCC(C)CC2)c1,22µM*,-22,u,u,9,i[1.46 µM]
CCN(CC)CCN1C(=O)C(=O)/C(=C(\O)c2ccc(F)cc2)[C@@H]1c1ccncc1,x,x,-20%,x,x,x
CC(C)[C@H](NC(=O)c1ccc(Cl)cc1)C(=O)Nc1cccc(S(=O)(=O)N2CCOCC2)c1,x,x,x,-10%,x,i
O=C(C1CCN(c2ccc(N3CCOCC3)nn2)CC1)N1CCN(c2ccc(F)cc2)CC1,0%,71*,-5%,x,9,x
COc1cccc(OCCNc2cc(N3CCOCC3)ccc2[N+](=O)[O-])c1,23%,22,10%,u,44*,-24%
C/C(Cn1cnc([N+](=O)[O-])n1)=N\NC(=O)c1ccc(F)cc1,-4%,41*,-30%,x,25*,x
CCCN(CC(=O)Nc1ccccc1OC)C(=O)c1ccncc1,-13%[46.1 µM],-16,2%[46.1 µM],-2%,-2,i
Cc1cc(=O)[nH]c(-c2ccccc2)n1,9%,-21,5%,-10%,7,-2%
CCc1ccc(NC(=O)c2nc(S(=O)(=O)Cc3ccccc3)ncc2Cl)cc1,x,-10,x,x,-8,x
SMILES,Lassa entry inh,Shiga inhibitor,Marburg entry inh,Vaccinia Venus,CHX counter,Vaccinia mCherry
Oc1cc2c(cc1C(c1ccc(Br)cc1)N1CCCC1)OCO2 (stereo not drawn),0%,-2,-5%[46.1 µM],-15%,1,u
Cc1[nH]nc2c1C(c1ccccc1F)CC(=O)N2 (stereo not drawn),7%,-11,17%,x,13*,x
NC(=O)CCCn1c(C(=O)c2cc(Cl)c(N)c(Cl)c2)c2ccc([N+](=O)[O-])cc2[n+]1[O-],x,x,x,11µM*,x,u
CCOc1ccc(-n2c(=O)c3sccc3n(Cc3ccc(C)cc3)c2=O)cc1,x,-5,x,x,-2,x
O=C(N/N=C\c1cccc(OC(=O)c2ccco2)c1)c1ccc2c(c1)OCO2,15µM*,50*,u,-10%,32*,-21%
O=C(O)C1Cc2ccccc2CN1C(=O)c1ccco1 (stereo not drawn),x,x,x,x,12*,x
COCCN1C(=O)c2cc(C(=O)Nc3ccc(C)c(F)c3)ccc2C1Nc1ccc(C)c(F)c1 (stereo not drawn),29%,94*,1%,-30%,32*,i
O=C(N/N=C\c1c(O)ccc2ccccc12)c1ccc(O)cc1,x,12,x,x,2,x
COc1ccc(C(=O)N(C)c2ccccc2C(=O)NCCc2ccccc2)cc1,4µM*,-5,u,-10%,2,-4%
Cc1ccc2oc(=O)c3cnn(CC(=O)N(CCCN4CCOCC4)Cc4ccco4)c3c2c1,x,16,x,-4%,1,26%
COc1ccc(/C=C2\COc3ccccc3C2=O)c(OC)c1,-27%[46.1 µM],71*,u,-19%,43*,u
O=C(CCl)Nc1c[nH]c(=O)[nH]c1=O,u,-1,u,7.9µM*,6,7.1µM*
Cc1cccc(OCCn2ccnc2)c1C,13%[46.1 µM],-3,u,-23%,-3,-1%
Cn1c(SCC2CCCO2)nnc1C1CCN(Cc2ccco2)CC1 (stereo not drawn),x,x,x,-8%,x,-16%
Cc1ccc(OCC(=O)c2cc(C)n(C)c2C)c([N+](=O)[O-])n1,u,80*,4%,-11%,29*,i
COc1ccc(NC(=O)C2C3CCC4C(CCC32)C4(Cl)Cl)cc1 (stereo not drawn),-8%,-2,15%,-5%,-6,-14%
Nc1ccc2c(c1)COC2=O,17%,83*,u,5%,34*,-9%
Cc1ccccc1C1(CC(=O)N2CCCC2c2nccs2)CC(=O)N(C2CCCC2)C1=O (stereo not drawn),x,x,x,-22%,x,i
CC(C)[C@H](NS(=O)(=O)c1ccc2c(c1)OCCO2)C(=O)OCC(=O)Nc1cc(Cl)ccc1Cl,-3%,-7,-1%,-10%,-3,-22%
COC(=O)[C@H]1[C@H]2C[C@@H]3c4[nH]c5cc(OC)ccc5c4CCN3C[C@H]2C[C@@H](OC(=O)c2cc(OC)c(OC)c(OC)c2)[C@@H]1OC,7.3µM*,x,10µM*,-21%,x,i
Nc1ccccc1-c1ccc(Cl)cc1,u,x,7%,u,x,-14%
Cc1ccc(NC(=O)Nc2nnc(Cc3ccc([N+](=O)[O-])cc3)s2)cc1,-4%,77*,-7%,-26%,50*,-7%
N#Cc1ccccc1CSc1nnc(-c2ccccc2)o1,1%[46.1 µM],x,u,9%,x,12%
CCOc1ccc(NC(=O)CC2SC(=O)N(c3ccccc3)C2=O)cc1 (stereo not drawn),15%,44*,5%[46.1 µM],-11%,21*,i
